An excerpt weighted towards active compounds, which were near 4.7% of everything screened.
GDH-TPI counter: GDH-TPI coupling enzyme inhibitors, primary screen, artefact control for M. tuberculosis FBA inhibitor project, biochemical, absorbance, full deck; GDH-TPI coupled enzyme counterscreen, NADH absorbance; inhibition, % at 4.8 µM; 360,000 compounds, 1.2% hits;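 also: 0% = DMSO wells and 100% = wells lacking the enzyme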
Mtb FBA inh: Mtb FBA enzyme inhibitors, primary screen, biochemical, fluorescence, strain H37Rv; purified M. tuberculosis FBA, fluorescence read-out; inhibition, % at 1 µM; 360,000 compounds, 2.3% hits; AID 588726, 2011; in the data active = inhibition above about 27%;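 also: 0% = vehicle and 100% = reference inhibitor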
SARS 3CLpro inh: SARS-CoV 3CLpro protease inhibitors, primary screen, biochemical, quenched FRET; recombinant SARS-CoV 3CLpro, quenched FRET peptide cleavage; 290,000 compounds, 0.14% hits; inhibition, % at 6 µM; in the data active = inhibition above about 12%
CCHF vOTU inh-1: CCHFV vOTU protease inhibitors, primary screen, biochemical, Pep-AMC substrate, fluorescence; inhibition, % at 11.5 µM; 370,000 compounds, 0.55% hits; AID 651958, 2012; also: 0% = vehicle wells with enzyme and 100% = no enzyme wells
RecA splice inh: Mtb RecA intein splicing inhibitors, primary screen, biochemical, fluorescence, HTS. 290,000 compounds, 0.75% hits. cell-free RecA intein splicing. inhibition, % (no concentration beside the values). Protein RecA (Mycobacterium tuberculosis (strain ATCC 25618 / H37Rv)), P9WHJ3. AID 2221, 2009; in the data active = inhibition above about 30%;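 also: 0% = vehicle wells and 100% = reference inhibitor control wells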
VHR inh abs: VHR1 phosphatase inhibitors, primary screen, biochemical, absorbance, uHTS; Dual specificity protein phosphatase 3 (Homo sapiens), P51452; recombinant VHR phosphatase, pNPP absorbance; inhibition, % at 13.3 µM; 290,000 compounds, 0.52% hits; AID 1654, 2009; in the data active = inhibition above about 50%
CCHF vOTU inh-2: CCHFV vOTU protease inhibitors, confirmation, biochemical, Pep-AMC substrate, fluorescence | 1,900 compounds, 17% hits | Recombinant CCHFV vOTU | inhibition, % at 11.5 µM | AID 686976, 2013 | shares compounds with CCHF vOTU inh-1
Active calls of the source: *; x = no result given. Rule as the data show it, unless noted: active = inhibition above about 30%; inactive = the rest.

SMILES	GDH-TPI counter	Mtb FBA inh	SARS 3CLpro inh	CCHF vOTU inh-1	RecA splice inh	VHR inh abs	CCHF vOTU inh-2
CC(=O)c1c(C)[nH]c(C(=O)OCC(=O)NNC(=O)c2ccc([N+](=O)[O-])cc2)c1C	15	-1	x	35*	x	x	-12
COc1ccc(NS(=O)(=O)c2ccc(O)c(NC(=O)c3ccc(S(=O)(=O)N4CCCC4)cc3)c2)cc1	12	-2	5	34*	x	3	-6
CC1=CC(C)C(=O)N(C)C(C)=C1 (configuration not stated)	1	0	x	-12	x	x	x
O=C(Nc1c(F)c(F)c(F)c(F)c1F)c1ccc(Br)o1	12	3	x	0	x	x	x
Cc1cccc(NC(=O)CN2C(=O)S/C(=C\c3ccc(O)c([N+](=O)[O-])c3)C2=O)c1	-2	-6	7	31*	0	11	2
Cc1cc(SCc2cc(=O)n3ccsc3n2)nc2ccccc12	15	0	-6	-2	0	2	x
C=CC[C@@H](CC(=O)N[C@H](CO)Cc1ccccc1)C(=O)N[C@@H](COC(=O)[C@@H](CC=C)CC(=O)OC(C)(C)C)Cc1c[nH]c2ccccc12	7	4	x	31*	x	x	-11
CCCCCCCCN1C(=O)[C@@H](CC(=O)NCc2cccc(C(F)(F)F)c2)C[C@@]2(C(=O)OC)C1=C[C@H](C(C)C)O[C@@H]2C1CC1	x	x	x	30*	x	x	31*
C[C@@H]1C=CCCO[C@]12C(=O)N(Cc1ccc(Br)cc1)c1ccccc12	x	x	x	23	x	x	x
CCCC1S/C(=N/N=C/c2ccco2)NC1=O (configuration not stated)	28	-1	2	-5	-2	-1	x
COc1ccccc1NC(=O)N(C)C[C@H]1Oc2ncc(C#CCN(C)C)cc2C(=O)N([C@H](C)CO)C[C@H]1C	-1	-3	x	x	x	x	x
CCN1CCN(Cc2oc(CO)cc(=O)c2O)CC1	1	-2	2	-3	-2	26	x
CCOC(=O)N1CCN(S(=O)(=O)N2CCCC(C(=O)NCCCN3CC(C)CC(C)C3)C2)CC1 (configuration not stated)	13	2	1	8	-1	13	x
C[C@H](c1ccccc1)N1C[C@@H](COCc2ccccc2)Oc2cccc(Oc3ccc(F)cc3)c2S1(=O)=O	x	x	x	2	x	x	x
O=C(N[C@@H](Cc1cccnc1)C(=O)N1CCC[C@H]1C(=O)NC1CCCC1)c1ccccc1	x	x	x	-5	x	x	x
Cc1ccc(NC(=O)CN(C)C(=O)c2cccc(S(=O)(=O)NCc3ccco3)c2)cc1	6	0	x	0	x	x	x
CCCCNC(=O)c1ccc2nc(-c3ccco3)c(-c3ccco3)nc2c1	-2	0	-2	48*	-1	-18	8
CC1(Cc2cccc(C(F)(F)F)c2)C(=O)Nc2ccc(-c3ccc(F)c(Cl)c3)cc21 (configuration not stated)	4	-3	x	32*	x	x	-1
CCN(CC(=O)NCc1cccs1)C(=O)CCCOc1ccc(C(C)(C)C)cc1	4	-2	x	31*	x	x	-3
CN(C)c1ccc2nc3ccc(=O)cc-3sc2c1	11	0	x	76*	x	x	50*
Cc1ccc(S(=O)(=O)NC(CC(C)C)C(=O)NCCCn2nc(C)cc2C)cc1 (configuration not stated)	1	1	x	15	x	x	x
CCOc1ccc(S(=O)(=O)NCc2ccco2)c2ccccc12	11	1	-1	32*	9	17	-4
COC(=O)[C@]12C[C@H](CC(=O)NCc3ccc(OC)c(OC)c3)C(=O)N(CCC3=CCCCC3)C1=C[C@H](C(C)C)O[C@@H]2C1CC1	x	x	x	18	x	x	x
O=C1CCC(C(=O)N2CCN(c3ccccc3)CC2)CN1Cc1ccc(Cl)cc1 (configuration not stated)	6	-2	x	-2	x	x	x
CC(=O)c1ccc(NC(=S)Nc2cccc3cnccc23)cc1	16	3	-7	39*	0	19	81*
SMILES	GDH-TPI counter	Mtb FBA inh	SARS 3CLpro inh	CCHF vOTU inh-1	RecA splice inh	VHR inh abs	CCHF vOTU inh-2
CCOC(=O)c1ccc(N/C=C/C(=O)C(C)(C)C)cc1	27	-1	0	7	1	1	x
COc1ccc([C@H]2CC(=O)C=C(/C=C/c3ccccc3)C2)cc1OC	38*	-3	x	30*	x	x	8
Cc1ccc(/C=N/NC(=S)NC(C)C)o1	29	2	-1	4	2	27	x
O=C(N/N=C/c1cc2cc3c(cc2nc1Cl)OCCO3)c1ccccc1O	30	2	-1	-7	-2	32	x
CC(O)(c1cccnc1)c1nc(-c2ccc(F)c(Cl)c2)cs1 (configuration not stated)	-4	-1	x	2	x	x	x
CCn1c(=O)c(C(=O)NCCN2CCCCC2)c(O)c2ccccc21	6	1	0	34*	x	8	-12
CC1OC2CC(=O)OC2C2=C1C(=O)c1c(O)cccc1C2=O (configuration not stated)	0	-5	x	98*	x	x	91*
CC1(C)Cc2c(sc3nc(SCC(=O)NCc4ccco4)n(-c4ccccc4)c(=O)c23)CS1	14	22	6	0	1	-6	x
CN(C(=O)CSc1nccc(=O)[nH]1)C1CCCCC1	0	6	x	38*	x	x	-14
CCCCCCCCN1C(=O)[C@H](CC(=O)NCc2ccc(C)o2)C[C@@]2(C(=O)OC)CC(C)(C)CC=C12	x	x	x	30*	x	x	7
CS(=O)(=O)N(Cc1ccccc1)c1ccc(C(=O)NCC2CCCO2)cc1 (configuration not stated)	-3	-4	-7	35*	5	-10	-6
CCN(C(=O)CSc1nnc(SC(C)C)s1)C1CCS(=O)(=O)C1 (configuration not stated)	5	-2	x	37*	x	x	-11
Cc1[nH]c2ccc(F)cc2c(=O)c1SC(F)(F)C(F)F	-2	1	1	30*	-2	13	-19
O=C(/C=C/c1ccccc1)Nc1scc(-c2ccccc2)c1C(=O)O	21	-1	8	16	3	19	x
CC(=O)Nc1cncc(-c2ccc(CN(C)C)cc2)n1	6	5	x	-3	x	x	x
Cc1ccc(NP(=O)(c2ccc(N(C)C)cc2NC(=O)c2cccs2)N2CCOCC2)cc1Cl (configuration not stated)	9	4	-3	30*	1	-27	-25

Bioassay records: PubChem BioAssay, several laboratories
